An excerpt weighted towards active compounds, which were near 19% of everything screened.
DT40 TDP1 CPT = growth inhibition of DT40 Tdp1-/-;hTDP1 cells with camptothecin (screen for TDP1 inhibitors) | chicken DT40 Tdp1-/-;hTDP1 cells + 20 nM CPT, ATP luminescence, 48 h | Potency, µM (top dose mostly 46.2 µM), actives largely listed as inhibitors | 420,000 compounds, 12% hits; also: nearly all actives have a fitted effect of over 55% in size
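Chicken DT40 Tdp1-/- cells complemented with human TDP1, 400 cells/well, exposed to compounds plus 20 nM camptothecin for at least 48 h at 37 C; viability read as ATP content by CellTiter-Glo luminescence.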
SW480 rereplic = DNA re-replication induction in SW480 cells; 340,000 compounds, 1.8% hits; Potency, µM (doses to about 46.1 µM), actives largely listed as activators; AID 624297; SW480 DNA re-replication, Hoechst DNA content imaging, 48 h; also: nearly all actives have a fitted effect of over 55% in size
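Treated cells incubate 48 hr (37 C, 5% CO2), are stained 40 min with Hoechst, and nuclear fluorescence is enumerated; a rise in nuclei with high DNA signal marks re-replication.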
MCF10A rereplic = DNA re-replication induction in MCF 10a cells | AID 624296 | 350,000 compounds, 2.9% hits | MCF 10A DNA re-replication, Hoechst nuclear intensity, 48 h | Potency, µM (titrated, usually from 46.1 µM), usual class: activators; also: nearly all actives have a fitted effect of over 50% in size
BCR signal inh = inhibitors of chronic active B-cell receptor signaling | 340,000 compounds, 0.05% hits | Potency, µM (series often up to 46.1 µM), actives largely listed as inhibitors | ABC-DLBCL IkBa-CBG/CBR reporter, luminescence ratio, 4 h; active = well fitted inhibition curve with a large enough effect in the signal ratio, with a control signal flat, not every such curve was filed as active; inconclusive = small, poorly fitted or top-dose-only effect, or effect the other way, or a change in a side signal; the % refers to the signal ratio
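Compounds up to 46 uM were incubated four hours with TMD8 cells whose green CBG68 luciferase is fused to IkappaBalpha; red CBR luminescence normalised the signal, and concentration-effect curves were fitted to fusion, red and ratio data.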
IL-1B inflam inh = blocks inflammasome-driven IL-1 beta release | THP-1 LPS/ATP IL-1B secretion, AlphaLISA, 16 h; stronger effect = lower value | activity change, % at 57.5 µM | 360,000 compounds, 4.7% hits; in the data active = activity change below about -50%; inconclusive = mostly about -30% to -49%
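THP-1 cells pretreated 1 hr with compounds (up to 57.5 uM final), then stimulated with LPS (250 ng/mL final) plus ATP (1.25 mM final); secreted IL-1B measured by AlphaLISA after 16 hr, decreased signal indicating inhibition.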
DT40 TDP1 no CPT = qHTS for Inhibitors of human tyrosyl-DNA phosphodiesterase 1 (TDP1): qHTS in cells in absence of CPT. DT40 Tdp1-/- hTDP1 cells, no CPT, ATP luminescence, 48 h. Potency, µM (highest dose often 46.2 µM), hits mostly inhibitors. 420,000 compounds, 15% hits. AID 686978, 2013; also: nearly all actives have a fitted effect of over 55% in size
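DT40 Tdp1-/-;hTDP1 cells, no CPT (DMSO vehicle only), 400 cells/well; compounds pin-transferred; ≥48 hr, 37 °C; CellTiter-Glo 30 min RT dark, luminescence read.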
Numbers stand for hits; i = inactive; ? = inconclusive; nt = no result shown; ! = repeats disagree; [ ] = remark or other dose. Unless noted, calls follow the shape of the dose curve; as a rule, active = well fitted curve in the direction sought with a large enough effect; inconclusive = small, poorly fitted or top-dose-only effect, or another doubt; inactive = no such curve, though single readings can be large; an effect the other way counts as inactive or inconclusive.

SMILES	DT40 TDP1 CPT	SW480 rereplic	MCF10A rereplic	BCR signal inh	IL-1B inflam inh	DT40 TDP1 no CPT
CC(SCc1ccccc1)C(=O)Nc1ccccc1F (configuration not stated)	i	i	i	i	i	i
O=C(c1ccccc1)N1N=C(c2ccccc2)CC1c1ccccc1[N+](=O)[O-] (configuration not stated)	i	i	i	i	i	?
CN(C)c1ccc(CNC(=O)c2sc3ncccc3c2-n2cccc2)cc1	16.4µM	nt	nt	nt	nt	20.6µM
CCOC(=O)c1ccc(NC(=O)c2nc(SC)ncc2Cl)cc1	i	i	i	i	i	i
CCCCN1C(=O)c2ccc(C(=O)Nc3ccc(C)c(S(=O)(=O)N(C)C)c3)cc2C1=O	?	i	i	i	i	16µM
Cc1ccc(NC(=O)c2cc(S(=O)(=O)N3CCCCC3)cs2)cc1	i	i	?	?	-73	i
O=C(Nc1ccc2nc(-c3ccccc3)[nH]c2c1)c1cccs1	26µM	i	i	?	-65	13µM
COc1ccc(NC(=O)CSc2ccc3nc(-c4ccccc4)cn3n2)cc1OC	i	nt	nt	nt	nt	i
CCOC(=O)C1C(=O)C=C(c2ccccc2)CC1c1ccccc1 (configuration not stated)	?	i	?	nt	?	?
C#CCOCCOCCOCCNc1nc(N2CCN(C(=O)[C@H](CCCCN)n3cc(CN)nn3)CC2)nc(N2CCN(C(=O)[C@H](CC(N)=O)n3cc(C(N)[C@H](C)CC)nn3)CC2)n1 (some centres not stated)	i	i	i	i	i	i
O=C(COC(=O)CNS(=O)(=O)c1ccc(Br)cc1Cl)NC1CCCC1	i	i	i	i	?	i
Cc1cccc(NC(=O)c2sc3nc(-c4cc5ccc(O)cc5oc4=O)[nH]c(=O)c3c2C)c1	21µM	nt	nt	nt	nt	21µM
O=C(CSc1ccc(Cl)cc1)N1CCN(c2c(Cl)cccc2[N+](=O)[O-])CC1	16µM	i	i	?	i	15µM
COc1ccc2c(CN3CCN(Cc4ccccc4)CC3)cc(=O)oc2c1	?	nt	nt	nt	i	23µM
COc1ccc(C(O)(CCN2CCCCC2)C2CCCCC2)cc1 (configuration not stated)	?	i	i	i	i	21µM
Cc1ccc(N(C)S(=O)(=O)c2cccc(C(=O)OCC(=O)N(C)Cc3ccccc3)c2)cc1	?	nt	nt	nt	i	?
CC(=O)Nc1nnc(-c2ccc3c(c2)CCCC3)o1	i	i	i	?	i	?
COc1ccc(C(CNC(=O)COc2ccc(F)cc2Cl)N2CCCCC2)cc1 (configuration not stated)	23.1µM	i	i	i	i	20.6µM
COc1cccc(/C=C/C(=O)NNC(=O)c2cc(C)oc2C)c1	i	i	i	?	i	i
Cc1ccc(S(=O)(=O)N2CCCCC2)cc1NC(=O)COC(=O)c1ccccc1F	i	i	i	i	i	i
C/C(=N\NC(=S)Nc1ccc(C)c(C)c1)c1ccc(N2CCOCC2)cc1	5.8µM	i	?	i	i	5.8µM
COc1ccccc1-c1nnc(C2CCN(S(=O)(=O)c3ccccc3)CC2)o1	?	nt	nt	nt	nt	15µM
COc1cccc(NC(=S)NC(=O)c2cccnc2)c1	i	i	i	i	i	i
Cc1c(C#N)c(N=CN(C)C)c(C(=O)c2ccc(Br)cc2)n1-c1ccc(Cl)cc1	11µM	i	i	?	i	?
c1cc2c(cc1C1=NNC(=NC3CC3)SC1)OCCO2	21µM	4.1µM	?	?	i	16µM
SMILES	DT40 TDP1 CPT	SW480 rereplic	MCF10A rereplic	BCR signal inh	IL-1B inflam inh	DT40 TDP1 no CPT
O=[N+]([O-])c1ncn(Cc2ccccc2Cl)n1	i	i	i	i	i	i
C#CCOCCOCCOCCNc1nc(N2CCN(C(=O)[C@H]([C@@H](C)CC)n3cc([C@@H](N)CC(C)C)nn3)CC2)nc(N2CCN(C(=O)[C@H]([C@@H](C)CC)n3cc([C@@H](N)CC(C)C)nn3)CC2)n1	15µM	i	i	i	i	?
CC(=NNC(=S)N(Cc1ccccn1)Cc1ccccn1)c1cnccn1	0.58µM	?	4.6µM	nt	i	0.82µM
COc1cc(NC2CCCCC2O)c2nc(-c3ccc(Cl)cc3)ccc2c1 (configuration not stated)	21µM	13µM	13µM	?	i	?
CN1C(=O)C(C)(C)c2cc(S(=O)(=O)N3CCC(C(=O)NCc4ccc(F)cc4)CC3)ccc21	7.3µM	i	i	i	i	?
CCOC(OCC)P(=O)(O)CCCNCc1ccc(Cl)c(Cl)c1	i	nt	nt	nt	nt	?
CC1CCC2(CC1)NC(=O)N(CC(=O)N(Cc1ccccc1)C(C)(C)C)C2=O (configuration not stated)	i	i	i	i	i	?
O=C(NCc1cccc(Cl)c1)C1Cc2c(-c3ccccc3)ccnc2O1 (configuration not stated)	29µM	nt	nt	nt	i	16µM
O=C(NCCO)c1cn(C2CCCN(Cc3cccc(C(F)(F)F)c3)C2)nn1 (configuration not stated)	i[9.04 µM]	nt	nt	nt	nt	i
CC(C)Oc1ccccc1C1C=C(C(=O)O)Nc2ncnn21 (configuration not stated)	i	nt	nt	nt	nt	i
CC1(C)CC(=O)C2=C(C1)NC(Nc1nc3ccccc3o1)=NC2c1cccnc1 (configuration not stated)	?	nt	nt	nt	nt	i
Cc1ccc2[nH]c3c(=O)n(CC(=O)Nc4ccccc4N4CCN(C)CC4)ncc3c2c1	?	21µM	?	i	i	?
CCOc1ccc2nc(NC(=O)c3nc(SC(C)C)ncc3Cl)sc2c1	9.2µM	nt	nt	nt	nt	8.2µM
COc1ccc(N2CC(NC(=O)C3CC3)CC2=O)cc1 (configuration not stated)	i	nt	nt	i	nt	i
COc1cc(C(=O)N/N=C/c2ccc(OC(=O)c3cccc(C)c3)c(OC)c2)ccc1O	?	i	i	?	i	?
CCOc1ccc(CCNC(=O)c2ccc(-c3nc(CSc4ccc(C)cc4)c(C)o3)cc2)cc1	i	nt	nt	nt	nt	i
CCC1CCCCN1CCCNC(=O)CNC(=O)c1nn(-c2ccc(OC)c(Cl)c2)c(=O)c2ccccc12 (configuration not stated)	i	i	i	i	?	i
Cc1ccc(OCC(=O)Nc2ccc3nn(-c4ccc(C)cc4)nc3c2)cc1	i	nt	nt	nt	nt	i
CCN(c1ccccc1)S(=O)(=O)c1ccc(OC)c(NC(=O)c2ccc(=O)[nH]c2)c1	i	?	i	i	i	i
COc1ccc(CN(C)C(=O)Cn2cnc(C(=O)Nc3ccc(C)c(C)c3)n2)cc1OC	18µM	i	i	i	i	?
O=C(Cn1c(=O)n(Cc2ccco2)c(=O)c2c3c(sc21)CCCCC3)c1ccccc1	15µM	i	?	i	i	15µM
CCN(CCCNC(=O)Cn1ncc2c([nH]c3ccc(C)cc32)c1=O)Cc1ccccc1	?	i	i	i	i	16µM
Cc1cccc(NC(=O)CCc2c(C)nc3nc(CNC(=O)c4cccc(F)c4)nn3c2C)c1	i	nt	nt	nt	nt	i
CCC(=O)N1c2ccc(S(=O)(=O)NCc3ccc(F)cc3)cc2CC1C (configuration not stated)	15µM	nt	nt	nt	nt	12µM
COc1ccc(CCNC(=O)[C@H](C)N2C(=O)N3CCc4c([nH]c5ccccc45)[C@@]3(C)C2=O)cc1OC	?	i	i	i	i	?
COc1ccccc1N(C)S(=O)(=O)c1ccc(Cl)c(C(=O)Nc2ccccc2N2CCOCC2)c1	3.7µM	i	i	nt	i	1.5µM

From PubChem BioAssay
